uPA generation: blocks generation of uPA at the cell surface. cell surface uPA generation assay, qHTS. Potency, µM (highest dose often 38.3 µM), usual class: inhibitors. 0.31% of 330,000 active; active = well fitted inhibition curve with a large enough effect; inconclusive = small, poorly fitted or top-dose-only effect; inactive = no such curve, though single readings can be large or run the other way; tested in mouse RAW 264.7 cells; note: nearly all actives have a fitted effect of over 55% in size
HT1080 IDH1KD tx: toxicity to HT-1080 IDH1 knockdown cells (counter line); HT-1080 IDH1 knockdown viability, ATP luminescence, 48 h; Potency, µM (highest dose often 46.1 µM), usual class: cytotoxic; 2% of 360,000 active; AID 686971
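% activity derives from luminescence (CellTiter-Glo), normalised to DMSO and no-cell wells. HT-1080-IDH1KD cells, 750/well, had 48 h compound exposure at 37 °C.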
DT40 TDP1 no CPT: qHTS for Inhibitors of human tyrosyl-DNA phosphodiesterase 1 (TDP1): qHTS in cells in absence of CPT | AID 686978, 2013 | DT40 Tdp1-/- hTDP1 cells, no CPT, ATP luminescence, 48 h | 15% of 420,000 active | Potency, µM (series often up to 46.2 µM), actives largely listed as inhibitors; note: nearly all actives have a fitted effect of over 55% in size
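Growth kinetics read by CellTiter-Glo luminescence after ≥48 hr at 37 °C. Cells: DT40 Tdp1-/- stably carrying human TDP1, 400 per well, compound exposure in the absence of CPT (DMSO vehicle).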
HT1080NT lethal: kills 2HG-producing HT-1080-NT fibrosarcoma cells; Potency, µM (series often up to 46.1 µM), actives largely listed as cytotoxic; HT-1080-NT fibrosarcoma viability, CellTiter-Glo ATP luminescence, 48 h; 1.6% of 360,000 active;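 note: NT is the 2HG producing partner of a matched IDH1 knockdown line; nearly all actives have a fitted effect of over 55% in size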
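Luminescent CellTiter-Glo readout after 48 hours of compound exposure at 37 degrees C defined viability of HT-1080-NT cells. Activity was normalized to DMSO wells and cell-free media wells; concentration-response curves were fitted and assigned curve classes.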
DT40 TDP1 CPT: growth inhibition of DT40 Tdp1-/-;hTDP1 cells with camptothecin (screen for TDP1 inhibitors) | chicken DT40 Tdp1-/-;hTDP1 cells + 20 nM CPT, ATP luminescence, 48 h | 12% of 420,000 active | Potency, µM (series often up to 46.2 µM), usual class: inhibitors | AID 686979; note: nearly all actives have a fitted effect of over 55% in size
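Chicken DT40 Tdp1-/- cells stably complemented with human TDP1 were seeded at 400 cells/well in medium containing 20 nM camptothecin, exposed to pin-transferred compounds, and grown at 37 °C for at least 48 hr. Viability was read as ATP luminescence.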
IL-1B inflam inh: blocks inflammasome-driven IL-1 beta release. THP-1 LPS/ATP IL-1B secretion, AlphaLISA, 16 h; stronger effect = lower value. activity change, % at 57.5 µM. 4.7% of 360,000 active; in the data active = activity change below about -50%; inconclusive = mostly about -30% to -49%
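Secreted IL-1B measured by AlphaLISA bead assay after 16 h compound exposure of THP-1 cells; compounds (final up to 57.5 uM) added 1 h before LPS (250 ng/mL) and ATP (1.25 mM) stimulation; lower signal means less secretion.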
Numbers stand for hits; i = inactive; ? = inconclusive; nt = no result given. Only some compounds are listed: those with a hit (about 19% of all), similar ones and a draw of the others. Unless noted, calls come from the whole dose curve; as a rule, active = well fitted curve in the direction sought with a large enough effect; inconclusive = small, poorly fitted or top-dose-only effect, or another doubt; inactive = no such curve, though single readings can be large; an effect the other way counts as inactive or inconclusive.

SMILES	uPA generation	HT1080 IDH1KD tx	DT40 TDP1 no CPT	HT1080NT lethal	DT40 TDP1 CPT	IL-1B inflam inh
CCOc1ccc(NC(=O)CC2CC(C)(C)OC2=O)cc1 (centres undefined)	i	i	i	i	i	i
Cc1ccc(-c2[nH]c3cc(C(N)=O)ccc3c(=O)c2O)cc1	i	i	18µM	i	?	i
O=C(NCc1ccccc1Cl)NCc1noc2ccccc12	nt	nt	9.2µM	nt	?	nt
CCn1c(SCC(=O)NC2CC2)nnc1-c1ccc(F)cc1	i	i	i	i	i	i
Cc1cc(-n2cnc(-c3cn[nH]c3C)n2)no1	i	i	i	i	i	i
CC(C)c1ccc(-c2noc(SCC(=O)N(C)c3ccc(F)cc3)n2)cc1	nt	nt	23µM	nt	26µM	nt
CC(C)NC(=O)N[C@H]1CC[C@H](CC(=O)NCc2ccc(Oc3ccccc3)cc2)O[C@@H]1CO	nt	i	?	i	?	i
Cc1ccc(S(=O)(=O)c2nc(-c3ccccc3)oc2N2CCN(c3ccccc3)CC2)cc1	nt	nt	21µM	nt	16µM	nt
CSc1ncccc1C(=O)N1CCN(S(=O)(=O)c2cc(C)ccc2C)CC1	i	i	i	i	i	i
CC(=O)Oc1ccccc1C(=O)NC(C)CCc1ccccc1 (centres undefined)	i	i	?	i	i	-71.9
COc1cc(Cl)ccc1OC1(C)CCN(Cc2ccc(SC)cc2)C1 (centres undefined)	nt	?	18µM	?	13µM	?
CCOc1ccc(C(NC(C)=O)c2cc(Cl)c3cccnc3c2O)cc1 (centres undefined)	nt	nt	4µM	nt	3.2µM	nt
CCCCNC(=S)Nc1cccc2cnccc12	i	i	23.1µM	i	13µM	i
O=C(/C=C/c1ccc(S(=O)(=O)N2CCOCC2)cc1)N1CCN(c2ccc(F)cc2)CC1	i	i	3.7µM	i	7.3µM	i
COc1ccccc1N1CCN(C2CCCCC2NS(=O)(=O)c2ccccc2)CC1 (centres undefined)	i	i	16µM	i	21µM	i
O=C(CCN1C(=O)/C(=C/c2ccccc2F)SC1=S)Nc1ccccn1	i	i	i	i	i	i
CC(=O)N1CCCC(C(=O)c2ccc3c4c(cccc24)CC3)C1 (centres undefined)	i	i	23µM	i	i	i
COc1cc(/C=C/C(=O)c2c(O)cc(C)oc2=O)cc(OC)c1O	i	?	?	?	?	-55
Cc1cc(C)nc(N2CCC(C(=O)Nc3ccc4c(c3)OCO4)CC2)n1	i	i	9.2µM	i	8.2µM	i
Cc1cc(C)n(-c2nc3ccccc3nc2N2CCN(c3cccc(C(F)(F)F)c3)CC2)n1	nt	nt	?	nt	18µM	nt
COc1ccc(CN(C)CC(=O)Nc2ccc(N3CCOCC3)cc2)cc1OC	i	i	i	i	i	i
O=C(CSc1nc2c([nH]c3ccccc32)c(=O)n1-c1ccc(F)cc1)N1CCCCC1	nt	nt	i	nt	i	nt
O=C(NC(=S)Nc1cccc(S(=O)(=O)NC2=NCCC2)c1)c1cc(-c2ccco2)nc2ccccc12	i	1.64µM	3.66µM	9.2µM	4.61µM	i
CC1=C(C(=O)OCc2ccccc2)C(c2ccccc2[N+](=O)[O-])NC(=O)N1C (centres undefined)	i	i	23µM	i	?	i
C[C@@H](NC(=O)[C@@H]1Cc2ccccc2CN1C(=O)OC(C)(C)C)C(=O)NC1CCCCC1	i	i	i	i	i	i
SMILES	uPA generation	HT1080 IDH1KD tx	DT40 TDP1 no CPT	HT1080NT lethal	DT40 TDP1 CPT	IL-1B inflam inh
CCCn1c2ccccc2c2cnn(CC(=O)NCCCN3C(C)CCCC3C)c(=O)c21 (centres undefined)	?	i	?	i	?	i
CCN(CC1COc2ccccc2O1)C(=S)NCCCN(C)C (centres undefined)	i	i	18µM	i	16µM	i
Cc1ccc(S(=O)(=O)N(Cc2nc(-c3cccc(C)c3)no2)C2CCCCC2)cc1	nt	nt	10µM	nt	?	nt
CCCNC(=O)CCn1c(-c2ccc(C)cc2)cc(C(=O)OCC)c1C	i	i	?	i	?	i
COc1cc(CN2CCCC(C(=O)c3ccc4c5c(cccc35)CC4)C2)cc(OC)c1O (centres undefined)	?	i	4.6µM	i	4.6µM	i
Cc1ccc(-c2nnc(CN3CCCCC3C)o2)cc1 (centres undefined)	i	i	i	i	i	i
COC(=O)c1cccc(-n2sc3ccccc3c2=O)c1	i	i	3.3µM	i	2.1µM	-101
Cc1ccc(CNC(=O)c2ccc3c(=O)c(O)c(-c4ccc(C)cc4)[nH]c3c2)cc1	?	i	6.5µM	i	4.1µM	i
CC(C)(Oc1ccc(C2CCCc3ccccc32)cc1)C(=O)O (centres undefined)	nt	nt	i	nt	i	nt
COc1ccc(S(=O)(=O)N(Cc2nc(-c3cccc(C)c3)no2)C2CCCCC2)cc1	nt	nt	?	nt	15µM	nt
COc1ccc(C2=NO[C@@H]3C(=O)N(c4cccc(C)c4C)C(=O)[C@H]23)cc1OC	i	i	i	i	i	i
N#CC1=C(N)Oc2cc(N)ccc2C1c1ccccc1Cl (centres undefined)	?	i	?	i	?	i
COc1ccc2[nH]c(CN3CCN(CC(C)C)C(CCO)C3)c(C)c2c1 (centres undefined)	i	i	23µM	i	i	-96
CCOc1c(Br)cc(C2NS(=O)(=O)N=C3CCCCCN32)cc1OC (centres undefined)	i	i	16µM	i	?	i
O=C(Nc1ccc(Nc2ccccc2)cc1)c1ccc(Cl)cc1[N+](=O)[O-]	i	i	16µM	i	5.8µM	i
Cc1ccc2nc(NC(=O)c3cc(-c4ccco4)nc4ccccc34)sc2c1	i	?	?	?	?	i
Nc1ccc(C(=O)Nc2ccc(Nc3ccncc3)cc2)c([N+](=O)[O-])c1	nt	i	i	i	i	i
COCCCn1c(SCC(=O)N2CCCC2=O)nc2ccccc2c1=O	nt	i	i	i	i	i
c1cncc(-c2cncnc2NC2CCNCC2)c1	nt	nt	i	nt	16.4µM	nt
Cc1nn(-c2ccccc2)c(N2CCCC2)c1/C=N/NC(=O)c1cc(-c2ccccn2)nc2ccccc12	i	i	11.6µM	i	20.6µM	i
O=C(NC1CCCCC1)c1ccc2c(c1)sc1nc(-c3ccc(F)cc3)cn12	nt	nt	15µM	nt	13µM	nt
COC(=O)[C@H](CC(C)C)NC(=O)CC[C@H]1O[C@@H](n2cc(C)c(=O)[nH]c2=O)C[C@@H]1O	nt	i	i	i	i	i
O=C1NCCN1CCNc1nc(NCc2ccccc2)nc2ccsc12	nt	i	?	i	?	i
Cc1cccc(-c2cccc3nccn23)c1	nt	i	?	i	?	i
CCC(C(=O)NCCc1ccccc1OC)n1nc(C)c2c(C)n(-c3ccccc3)nc2c1=O (centres undefined)	i	i	?	i	?	i
COc1cc(C(C(=O)NC2CCCCC2)N(Cc2cccs2)C(=O)Cc2c[nH]c3ccccc23)cc(OC)c1OC (centres undefined)	i	i	21µM	i	23µM	i

Source: PubChem
